Consider 92 compounds from PubChem BioAssay AID2315 (National Center for Advancing Translational Sciences (NCATS), 2010).

Where “and” joins values, the source holds several entries; their conditions need not be identical. Equal values may be shown once. Out of some 290,000 compounds screened, about 27,000 (9.3%) were called active. This is one part of a sample in which actives are shown more often than they occur. No stated cut-off is given here; in the data, active means inhibition mostly above about 28% (no sharp cut-off); inactive means mostly below about 43%.

The inhibition is the drop in the measured response relative to a control, in per cent.

The assay is described as follows: A qHTS for Small Molecule Inhibitors of Shiga Toxin. Further: 0% is about no effect. The settings on record: Vero cells, Shiga toxin protein synthesis inhibition reporter; at 38.7 µM, active compounds read high.
In the case of `CC(NC(=O)COC(=O)c1ccc2c(c1)OCO2)c1ccccc1` (configuration not stated), the inhibition is 17.4% (inactive).
Then `CC1CC(C)CN(C(=O)CCNC(=O)Cn2cnc3ccccc3c2=O)C1` (configuration not stated), with -11.9% (inactive).
Then `Cc1ccc(Cn2ccc(NC(=O)c3cc(C(C)C)on3)n2)cc1`, with 84.3% (active).
Then `Cc1csc(NC(=O)CN2CCCCCC2)n1`, with -8.35% (inactive); and `O=C(CCC(=O)N/N=C/c1ccc(Br)o1)N/N=C/c1ccc(Br)o1`, with 5.62% (inactive).
Turning to `CN(C)CCCN(C(=O)c1ccc(S(=O)(=O)N2CCCCCC2)cc1)c1nc2ccc(Br)cc2s1`, the inhibition was 0.697% (inactive).
Then `CC(C)(C)NC(=O)C(c1ccc(Cl)cc1)N(CCO)C(=O)c1snc(C(N)=O)c1N` (configuration not stated), with -5.05% (inactive); and `Cc1cccc(N2C(=O)CC(SC(N)=Nc3ccccc3)C2=O)c1` (configuration not stated), with -8.18% (inactive); and `Cc1ccc(-n2ncc3c(Nc4cccc(C(=O)O)c4)ncnc32)cc1`, with 76.6% (active).
Then `COc1ccccc1-n1c(C)nc2cc(C(=O)NCc3ccc4c(c3)OCO4)ccc21`, with 11.2% (inactive); and `CCOc1nc(-c2ccc(OC)cc2)ccc1-c1noc(-c2cc(OC)c(OC)c(OC)c2)n1`, with 11.8% (inactive); and `CC(NS(=O)(=O)c1ccc(Br)cc1)C(=O)NCC1CCCO1` (configuration not stated), with 25% (inactive).
For the compound `CC(=O)Nc1ccc(NC(=O)C2CCCN(S(=O)(=O)c3ccc(Cl)cc3)C2)cc1` (configuration not stated), the inhibition was -4.09% (inactive).
Then `CCn1ccnc1CN(C)C(=O)c1cc(COc2ccc(-n3cncn3)cc2)on1`, with 13.3% (inactive).
The same measure for `O=C(Nc1nnc(SCc2ccccc2)s1)c1ccco1`: 55.6% (inactive).
`CC(C)(C)c1ccccc1NC(=O)CN1C(=O)NC2(CCCC2)C1=O`: the inhibition was -11.9% (inactive).
Then `COc1ccc(C(=O)Nc2c(N)nc(SCC(=O)Nc3ccc(C(C)=O)cc3)[nH]c2=O)cc1`, with -1.66% (inactive); and `O=C(CN1CCc2cc3c(cc2C1)OCCCO3)Nc1ccccc1`, with 18.6% (inactive); and `Cn1c(CC(=O)Nc2ccccc2)nnc1SCC(=O)c1ccccc1`, with 0.707% (inactive).
Then `O=C(c1cccs1)C1C(c2ccc(Br)cc2)NC(=S)NC1(O)C(F)(F)F` (configuration not stated), with 69.1% (active); and `O=C(CSCc1ccccc1)Nc1ccccc1`, with 50.8% (active).
With `COc1ccc2oc(=O)cc(-c3cc4ccccc4o3)c2c1`, the inhibition is -7.01% (inactive).
Then `CCCCN(CCCC)CCCNC(=O)CN1C(=O)COc2ccc(S(=O)(=O)N3CCC(C)CC3)cc21`, with -6.42% (inactive).
As to `Cc1ccc(-c2nc(CSCC(=O)NC3CCN(Cc4ccccc4)CC3)c(C)o2)cc1`, the inhibition was 1.51% (inactive).
For the compound `O=C(CCN1C(=O)c2ccncc2C1=O)Nc1ccc2c(c1)OCCO2`, the inhibition is 13.6% (inactive).
Then `Cc1ccc(S(=O)(=O)NCC2CCC(C(=O)N3CCOCC3)CC2)cc1` (configuration not stated), with -3.33% (inactive); and `Cc1ccc(OC(=O)c2c(C)nn(-c3ccccc3)c2C)cc1`, with 66.5% (active); and `CC(=O)N1c2ccc(S(=O)(=O)N3CCC(C(=O)N4CCN(c5ccccc5)CC4)CC3)cc2CC1C` (configuration not stated), with -2.12% (inactive).
Regarding `COC(=O)c1cc2c(N)c(C(=O)c3ccc(Cl)cc3)sc2nc1C(OC)OC`, the inhibition is -1.42% (inactive).
Then `NS(=O)(=O)c1ccc(NC(=O)COC(=O)c2c3c(nc4ccccc24)/C(=C\c2ccc4c(c2)OCO4)CCC3)cc1`, with 3.72% (active); and `O=C(Cc1ccccc1)NCc1ccc(F)cc1`, with 55.7% (active).
The same measure for `CCC(C)N(C)C1CCN(C(=S)Nc2ccc(OC)cc2)CC1` (configuration not stated): -9.08% (inactive); for `CCN(C(=O)COC(=O)c1ccc(COc2ccc3c(C)cc(=O)oc3c2)cc1)C1CCS(=O)(=O)C1` (configuration not stated): 33% (inactive).
The same measure for `Cc1cc(C)c(S(=O)(=O)N(C)CC(=O)NCC2CCCO2)c(C)c1` (configuration not stated): -2.86% (inactive); for `COc1ccc(NC2CCCN(C(=O)c3ccncc3)C2)cc1` (configuration not stated): -17.1% (inactive); for `CC(=O)Nc1ccc(C(=O)/C=C/c2ccc[nH]2)cc1`: 77.1% (active).
Turning to `C=CCOc1ccc(/C=C2/C(=O)ON=C2C)cc1OCC`, the inhibition is 17.5% (inactive).
For `CC(C)(C)c1ccc(C(=O)N2CCC(C(=O)N3CCCCC3)CC2)cc1`, the inhibition is -4.15% (inactive).
For `O=S(=O)(Nc1ccccc1Cl)c1cccc2nsnc12`, the inhibition was -3.15% (inactive).
Then `O=C(Cc1nn[nH]n1)NCCC1=CCCCC1`, with -11.6% (inactive); and `CC/C(C)=N/Nc1nc2sc3c(c2c(=O)[nH]1)CC(C)(C)OC3`, with 42.5% (active).
The same measure for `COCCOC(=O)c1[nH]c2c(c1C)C(=O)CC(c1ccc(OC)cc1)C2` (configuration not stated): 13.2% (inactive); for `COCCCNC(=O)Cc1ccc(-n2c(C)nc3cccnc32)cc1`: 1.73% (inactive); for `CCOc1ccc(-n2c(N)c(C(=O)NCC3CCCO3)sc2=S)cc1` (configuration not stated): -14.3% (inactive).
As for `O=C(c1cccs1)N1CCC(c2nc3ccccc3s2)CC1`, the inhibition is 18.9% (inactive).
Then `COc1ccc(CCNC(=O)CSc2nnc(CNC(=O)c3cccs3)o2)cc1OC`, with -18.8% (inactive); and `Cc1nn2c(NCCN(C)C)c3c(nc2c1-c1ccccc1)CCC3`, with -1.35% (inactive); and `O=C(Nc1cccc([N+](=O)[O-])c1)Nn1cnnc1`, with -6.68% (inactive).
Then `CCCC(=O)Nc1ccc(C(=O)N/N=C/c2ccc[nH]2)cc1`, with 13% (inactive); and `Cc1ccc(CNC(=O)c2ccc(CS(=O)Cc3cccc(Cl)c3)o2)cc1` (configuration not stated), with -5.59% (inactive).
Then `Cc1cc(C)c2c(-c3ccc(F)cc3)c(C#N)c(=O)n(C)c2n1`, with -4.95% (inactive); and `O=C(O)Cc1csc(-c2cccc(Oc3ccccc3)c2)n1`, with -2.34% (inactive) and 18.5% (inactive).
On to `O=C(CSc1ccccc1)Nc1ccc(NC(=O)c2ccco2)cc1`, for which the inhibition is 38.7% (inactive).
As for `O=C(N/N=C/c1sc(N2CCCCC2)nc1-c1cccs1)c1cccnc1`, the inhibition is -9.51% (inactive).
On to `Cc1cccc(CNS(=O)(=O)c2ccc(-c3cnc(C4CC4)o3)cc2)c1`, for which the inhibition was 13.9% (inactive).
Then `O=C1CCN(CCc2ccccc2)CCN1CCOc1ccccc1`, with 7.81% (inactive); and `COc1cc(C(=O)NC2CCN(Cc3ccccc3)CC2)cc(Cl)c1OC(C)C`, with 2.17% (inactive); and `O=C(NCC(=O)N(c1ccccc1)C(C(=O)NCC1CCCO1)c1ccccc1)c1cccs1` (configuration not stated), with -3.3% (inactive).
On to `O=C(NCCN1CCOCC1)/C(=C/c1ccc(F)cc1)NC(=O)c1ccccc1`, for which the inhibition was -6.87% (inactive).
With `CCCc1nnc(NC(=O)c2cccs2)s1`, the inhibition is 39% (inactive).
Take `Cc1ccc2nc(SCc3cn4c(C)cc(C)nc4n3)[nH]c2c1`: the inhibition was -3.11% (inactive).
The same measure for `O=C(NC1CCCC1)C1CCN(C(=O)Nc2cccc(Cl)c2)CC1`: -5.04% (inactive); for `COC(=O)c1ccc(CNC(=O)c2ccc3oc(C(C)C)nc3c2)cc1`: 71.8% (active); for `CCCn1nc(NS(=O)(=O)c2ccc(F)cc2)c2cc3ccccc3nc21`: -7.87% (inactive).
The same measure for `Clc1ccc(N/N=C/c2cccs2)nn1`: 122% (active).
In the case of `CCOc1ccc(CNC(=O)CCC(=O)N2CCSc3ccccc32)cc1`, the inhibition was 5.1% (inactive).
For `CCN(CC)CCCNC(=O)Cn1cnc2sc(C)c(S(=O)(=O)N3CCN(c4ncccn4)CC3)c2c1=O`, the inhibition was -11.2% (inactive).
Turning to `COC(=O)CSc1nccc(-c2cccs2)n1`, the inhibition is 46.2% (inactive).
Regarding `C=CCN1C(=O)C2(OCCCO2)c2cccc(Cl)c21`, the inhibition was -3.46% (inactive).
The same measure for `COc1ccc(NC(=O)CSc2ccc(-c3ccco3)nn2)c(OC)c1`: -11.2% (inactive); for `COc1ccc(S(=O)(=O)Nc2c(C)n(C)n(-c3ccccc3)c2=O)cc1`: 1.34% (inactive); for `O=C(Nc1ccccc1)c1ccc2nsnc2c1`: 64.7% (active).
Consider `N#CC(=C1SC=CS1)c1nc(-c2ccccc2)cs1`, for which the inhibition was 79.5% (active).
The same measure for `O=C(CSc1nnc2ccc(-c3ccncc3)nn12)N1CCCCC1`: -15.9% (inactive); for `Cc1nn(CC(=O)N/N=C/c2ccc(F)cc2)c(C)c1[N+](=O)[O-]`: -12.8% (inactive).
The same measure for `CCOc1cc(/C=C(\C#N)c2nc(-c3cccs3)c(NC(C)=O)s2)ccc1O`: -0.261% (inactive).
For the compound `Cc1cc(C(=O)CSc2nc(N)cc(=O)[nH]2)c(C)n1Cc1ccco1`, the inhibition is -5.79% (inactive).
Then `Cc1cccn2c(=O)c(/C=C(\C#N)C(N)=O)c(N3CCCCCC3)nc12`, with -3.79% (inactive).
Then `Cc1cc(S(=O)(=O)NCC(C)C)ccc1OCC(=O)NC1CC1`, with -1.92% (inactive).
Then `Nc1nonc1-n1nnc(C(=O)N/N=C\c2ccncc2)c1CN1CCCCC1`, with -10.8% (inactive); and `Cc1ccc2c(C)c(C(=O)N(C)CCC3CCCCO3)oc2c1C` (configuration not stated), with 55.6% (inactive).
`COC(=O)COc1ccc2c(=O)c(Oc3ccccc3Br)coc2c1`: the inhibition was -7.5% (inactive).
`Cc1cccc(N(CC(=O)Nc2ccc(-c3nc4ccc(C)cc4s3)cc2)S(C)(=O)=O)c1`: the inhibition is 146% (active).
Then `Cc1cc(C)cc(C(=O)NCCN2CCOCC2)c1`, with -7.36% (inactive).
Take `Cc1cccn2c(=O)c(C=O)c(Nc3ccc(S(N)(=O)=O)cc3)nc12`: the inhibition was 3.64% (inactive).
Take `O=C(c1ccccc1F)N1CCN(S(=O)(=O)c2ccc(Br)cc2)CC1`: the inhibition was -11.4% (inactive).
The same measure for `Cc1cccc(N=C2NN=C(c3c[nH]c4ccccc34)CS2)c1`: 42.1% (active); for `CC(C)CNC(=O)C(=O)NCC(c1ccc2c(c1)OCO2)N1CCOCC1` (configuration not stated): -7.49% (inactive).
The same measure for `COc1ccc(Nc2ccc([N+](=O)[O-])cn2)cn1`: 25.8% (inactive); for `CC(C)C(=O)Nc1nnc(SCC(=O)N2C(C)CCCC2C)s1` (configuration not stated): -4.35% (inactive); for `Cc1nnc(NC(=O)/C=C/c2ccco2)s1`: 45.9% (active).
Take `Clc1ccc(-c2nc3ccccn3c2CN2CCSCC2)cc1`: the inhibition is 20.5% (inactive).
